{
  "source": "paper PMC11062922",
  "about": "(Nature Chemical Biology, 2023)",
  "key": {"PIK3CD": {"tested_on": "PIK3CD", "design": "species or system human, MV4-11 + K-562 + COLO205 + SK-N-BE2 + OVCAR-8", "settings": "read-out: apparent Kd, n = 1"}, "PIK3CB": {"tested_on": "PIK3CB", "design": "species or system human, MV4-11 + K-562 + COLO205 + SK-N-BE2 + OVCAR-8", "settings": "read-out: apparent Kd, n = 1"}, "[1]": {"settings": "compound concentrations: 100 nM and 1000 nM (sheet 'Samples'), CATDS: 1"}, "[2]": {"settings": "compound concentrations:100 nM and 1000 nM (sheet 'Samples')"}},
  "note": "Read-outs that look alike come from different tables or passages of the source.",
  "data": [
    {"smiles": "CC(C)N1CCN(Cc2cnc(-c3cc(-c4cccc5[nH]ccc45)cc4[nH]ncc34)o2)CC1", "note": "[GSK2269557]", "values": [
      {"measurement": "potency estimated from few doses", "setting": "PIK3CD; [1]", "result": 1.45, "unit": "nM"}
    ]},
    {"smiles": "CN(C1=C(c2ccccc2)C(=O)NC1=O)c1ccccc1", "note": "[SB-334860]", "values": [
      {"measurement": "potency estimated from few doses", "setting": "PIK3CD; [2]", "result": 175, "unit": "nM"}
    ]},
    {"smiles": "Cc1c(Cn2c(C)nn3c(=O)cc(N4CCO[C@H](C)C4)nc23)cccc1C(F)(F)F", "note": "[GSK2373690A]", "values": [
      {"measurement": "potency estimated from few doses", "setting": "PIK3CB; [2]", "result": 6.1, "unit": "nM"}
    ]},
    {"smiles": "O=C(O)C(F)(F)F.[2H]C([2H])(c1cccc(C(F)(F)F)c1C)n1c(SC)nn2c(=O)cc(N3CCOCC3)nc12", "note": "[GSK2363608B]", "values": [
      {"measurement": "potency estimated from few doses", "setting": "PIK3CB; [2]", "result": 8.69, "unit": "nM"},
      {"measurement": "potency estimated from few doses", "setting": "PIK3CD; [2]", "result": 146, "unit": "nM"}
    ]},
    {"smiles": "Nc1ncc(-c2ccc3nccc(-c4ccncc4)c3c2)cc1S(=O)(=O)N1CCCCC1", "note": "[GSK1693850A]", "values": [
      {"measurement": "potency estimated from few doses", "setting": "PIK3CB; compound concentrations: 100 nM and 1000 nM (sheet 'Samples'), CATDS: 8.8291431205062498E-2", "result": 406, "unit": "nM"},
      {"measurement": "potency estimated from few doses", "setting": "PIK3CD; compound concentrations: 100 nM and 1000 nM (sheet 'Samples'), CATDS: 0.491044301139066", "result": 4.69, "unit": "nM"}
    ]},
    {"smiles": "CSc1nn2c(=O)cc(N3CCOCC3)nc2n1Cc1cccc(Cl)c1Cl", "note": "[GSK2347225A]", "values": [
      {"measurement": "potency estimated from few doses", "setting": "PIK3CB; compound concentrations: 100 nM and 1000 nM (sheet 'Samples'), CATDS: 0.69525432072765503", "result": 11.5, "unit": "nM"}
    ]},
    {"smiles": "Cc1ccccc1Cn1ccn2c(=O)cc(N3CCOCC3)nc12", "note": "[GSK2269905A]", "values": [
      {"measurement": "potency estimated from few doses", "setting": "PIK3CB; compound concentrations: 100 nM and 1000 nM (sheet 'Samples'), CATDS: 0.94535386241692498", "result": 41.9, "unit": "nM"}
    ]},
    {"smiles": "COc1ccc(Nc2nccc(N3CCC(NC(=O)c4cccc(NC(C)=O)c4)C3)n2)cc1", "note": "(centres unmarked) [GSK1379732A]", "values": [
      {"measurement": "potency estimated from few doses", "setting": "PIK3CD; [1]", "result": 141, "unit": "nM"}
    ]},
    {"smiles": "Cl.NC(=O)c1cccc(Nc2nccc(Nc3ccc(Oc4c(Cl)cccc4Cl)c(Cl)c3)n2)c1", "note": "[GW659009A]", "values": [
      {"measurement": "potency estimated from few doses", "setting": "PIK3CD; compound concentrations: 100 nM and 1000 nM (sheet 'Samples'), CATDS: 0.90760673272471903", "result": 9.83, "unit": "nM"}
    ]},
    {"smiles": "O=c1cc(N2CCOCC2)nc2n(Cc3ccc(F)c(Cl)c3)ccn12", "note": "[GSK2297099A]", "values": [
      {"measurement": "potency estimated from few doses", "setting": "PIK3CB; compound concentrations: 100 nM and 1000 nM (sheet 'Samples'), CATDS: 0.58054918147360901", "result": 32.5, "unit": "nM"},
      {"measurement": "potency estimated from few doses", "setting": "PIK3CD; [2]", "result": 150, "unit": "nM"}
    ]},
    {"smiles": "CCn1c(-c2ccncc2)nc2cnccc21", "note": "[SB-735216]", "values": [
      {"measurement": "potency estimated from few doses", "setting": "PIK3CD; compound concentrations: 100 nM and 1000 nM (sheet 'Samples'), CATDS: 0.88201100485399897", "result": 172, "unit": "nM"}
    ]},
    {"smiles": "CN(C)S(=O)(=O)c1cc(-c2ccc3nccc(-c4cccc(S(N)(=O)=O)c4)c3c2)cnc1N", "note": "[GSK1669921A]", "values": [
      {"measurement": "potency estimated from few doses", "setting": "PIK3CB; compound concentrations: 100 nM and 1000 nM (sheet 'Samples'), CATDS: 0.12770502550951299", "result": 777, "unit": "nM"},
      {"measurement": "potency estimated from few doses", "setting": "PIK3CD; compound concentrations: 100 nM and 1000 nM (sheet 'Samples'), CATDS: 0.59190161407117303", "result": 9.62, "unit": "nM"}
    ]},
    {"smiles": "O=C(NCCNc1ccnc(NCc2ccc(F)cc2)n1)c1cc2ccccc2s1", "note": "[GSK1379944A]", "values": [
      {"measurement": "potency estimated from few doses", "setting": "PIK3CD; [2]", "result": 200, "unit": "nM"}
    ]},
    {"smiles": "O=c1cc(N2CCOCC2)nc2n(Cc3cccc(Cl)c3)ccn12", "note": "[GSK2296823A]", "values": [
      {"measurement": "potency estimated from few doses", "setting": "PIK3CB; [2]", "result": 30.5, "unit": "nM"}
    ]},
    {"smiles": "CC(C)c1ccc(O)cc1Nc1ccnc2ccc(C(F)(F)F)cc12", "note": "[GW482059X]", "values": [
      {"measurement": "potency estimated from few doses", "setting": "PIK3CD; compound concentrations: 100 nM and 1000 nM (sheet 'Samples'), CATDS: 0.57570605535332697", "result": 139, "unit": "nM"}
    ]},
    {"smiles": "C[C@H]1CC[C@@H](C(=O)Nc2ccccc2)CN1c1cc(-c2ccc3c(N)n[nH]c3c2)nc(N)n1", "note": "[GSK2283293_KCGS]", "values": [
      {"measurement": "potency estimated from few doses", "setting": "PIK3CB; [2]", "result": 1130, "unit": "nM"},
      {"measurement": "potency estimated from few doses", "setting": "PIK3CD; [2]", "result": 168, "unit": "nM"}
    ]},
    {"smiles": "CCCCCc1nc2c(N)ncnc2n1CCCCC", "note": "[SKF-97255]", "values": [
      {"measurement": "potency estimated from few doses", "setting": "PIK3CD; [1]", "result": 152, "unit": "nM"}
    ]},
    {"smiles": "Cc1c(Cn2c(C)c(C)n3c(=O)cc(N4CCOCC4)nc23)cccc1C(F)(F)F", "note": "[GSK2328680_KCGS]", "values": [
      {"measurement": "potency estimated from few doses", "setting": "PIK3CB; [1]", "result": 45.8, "unit": "nM"}
    ]},
    {"smiles": "Cc1nn2c(=O)cc(N3CCOCC3)nc2n1Cc1cccc(Cl)c1Cl", "note": "[GSK2342769A]", "values": [
      {"measurement": "potency estimated from few doses", "setting": "PIK3CB; compound concentrations: 100 nM and 1000 nM (sheet 'Samples'), CATDS: 0.39167168284884402", "result": 14.2, "unit": "nM"},
      {"measurement": "potency estimated from few doses", "setting": "PIK3CD; [2]", "result": 87.6, "unit": "nM"}
    ]},
    {"smiles": "Cc1cccc(-c2nc(Nc3ccc4c(cnn4C)c3)c3ccccc3n2)n1", "note": "[GW876731X]", "values": [
      {"measurement": "potency estimated from few doses", "setting": "PIK3CD; [2]", "result": 158, "unit": "nM"}
    ]}
  ]
}
